Assay results reported in PubChem BioAssay (NCI).
Compounds without any hit were thinned out: in the full panel of roughly 83,000, 20% have a hit.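 48-hour exposure, single concentration, 96-well plates; percent growth endpoint where 0 means no net growth. Active: below 10.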 Calls of active or inactive are those of the source.

Legend:
Experiment in all cases: NCI-60 one-dose screen, 48 h (100 = growth as untreated, 0 = no growth, -100 = all killed)
Settings in all cases: 10 µM unless noted
BT-549 breast = tested on: BT-549 breast
MDA-MB-435 melanoma = tested on: MDA-MB-435 melanoma
SW-620 colon = tested on: SW-620 colon
MCF7 breast = tested on: MCF7 breast
HCT-116 colon = tested on: HCT-116 colon
HCC-2998 colon = tested on: HCC-2998 colon
KM12 colon = tested on: KM12 colon
T-47D breast = tested on: T-47D breast

Measured: growth

C=C1C(=O)O[C@H]2[C@H]1CC/C(COC(=O)NCc1ccc(Cn3c(=O)sn(CCCCl)c3=O)cc1)=C\CC[C@@]1(C)O[C@@H]21
inactive: BT-549 breast 51.8% | MDA-MB-435 melanoma 26.8% | HCC-2998 colon 91.4% | KM12 colon 77.7%
active: SW-620 colon -51.9% | MCF7 breast 5.59% | HCT-116 colon -63.6%

COc1ccc2cc(-c3ccc(C(=O)NN)c(C)n3)ccc2c1
inactive: T-47D breast 79.5% | MDA-MB-435 melanoma 99.9% | MCF7 breast 90.4% | HCT-116 colon 93.7% | HCC-2998 colon 99.6% | KM12 colon 103%

C[C@@H]1C(=O)N(C[C@H](Cc2ccccc2)NC(=O)OCc2ccccc2)[C@]1(Cc1ccccc1)C(=O)OC(C)(C)C
inactive: T-47D breast 43.3% | MDA-MB-435 melanoma 76.9% | SW-620 colon 83.2% | MCF7 breast 61.1% | HCC-2998 colon 87.7% | KM12 colon 70.3%

OC(c1cccc(OCc2ccccc2)c1)c1nnc(-c2ccccc2)o1 (configuration not stated)
inactive: T-47D breast 72.9% | MDA-MB-435 melanoma 101% | SW-620 colon 104% | MCF7 breast 95.1% | HCC-2998 colon 112% | KM12 colon 90.7%

COc1ccc(Nc2ncc(Br)c(NCCCNC(=O)C3CCC3)n2)cc1
inactive: MDA-MB-435 melanoma 53.8% | SW-620 colon 29.1% | MCF7 breast 41.1% | HCC-2998 colon 42.4% | KM12 colon 15.2%
active: BT-549 breast -33.9% | HCT-116 colon 5.88%

CN1CCN(C2=C(Cl)C(=O)c3ccccc3C2=O)CC1
active: MDA-MB-435 melanoma -75%
inactive: T-47D breast 80.8% | MCF7 breast 54.9% | HCC-2998 colon 86.5%

Cc1ccc(NC(=O)C(Cl)Cl)cc1
inactive: T-47D breast 96.6% | MDA-MB-435 melanoma 107% | SW-620 colon 106% | MCF7 breast 94.6% | HCT-116 colon 96.5% | HCC-2998 colon 115% | KM12 colon 104%

CS(=O)(=O)c1ccc(-c2nc3cc(Cl)ccc3n2CC(=O)N/N=C/c2ccc(Cl)cc2)cc1
inactive: BT-549 breast 41.8% | MDA-MB-435 melanoma 73.7% | SW-620 colon 75% | MCF7 breast 37.4% | HCT-116 colon 42.1% | HCC-2998 colon 73.5% | KM12 colon 41%

CN1CCN(C(=O)[C@]23CCC(C)(C)C[C@@H]2C2=CC[C@@H]4[C@@]5(C)Cc6c([nH]c7ccccc67)C(C)(C)[C@@H]5CC[C@@]4(C)[C@]2(C)CC3)CC1
inactive: BT-549 breast 97% | MDA-MB-435 melanoma 84.6% | SW-620 colon 96.4% | MCF7 breast 69.9% | HCT-116 colon 70.7% | HCC-2998 colon 99.4% | KM12 colon 76.3%

Cc1cc2c(F)c(Oc3ncnc(Nc4ccc(N5C[C@@H](C)N[C@@H](C)C5)cc4)c3C#N)cc(F)c2[nH]1
inactive: MDA-MB-435 melanoma 19.9% | MCF7 breast 12.3% | HCC-2998 colon 84.1% | KM12 colon 11.9%
active: T-47D breast -1.93%

Cn1ccc(Cc2cnc(N)s2)n1
inactive: T-47D breast 101% | MDA-MB-435 melanoma 101% | SW-620 colon 98.9% | MCF7 breast 101% | HCC-2998 colon 100% | KM12 colon 103%

C=C1c2c(C)nn(-c3ccc(N)cc3)c2N(C)C23CC1C1(C)c4c(C)nn(-c5ccc(N)cc5)c4N(C)C(C)(CC12)C3 (configuration not stated)
inactive: BT-549 breast 72.7% | MDA-MB-435 melanoma 70.4% | SW-620 colon 77.1% | MCF7 breast 24.8% | HCT-116 colon 33.5% | HCC-2998 colon 85.8% | KM12 colon 68.3%

O=C(/C=C/c1ccccc1)c1ccc2ccccc2c1
active: HCT-116 colon -5.91%
inactive: T-47D breast 47.4% | MDA-MB-435 melanoma 103% | MCF7 breast 49.9% | KM12 colon 93.2%

C#C[C@]1(O)CC[C@H]2[C@@H]3CC=C4c5sc(N=C(N)N)nc5CC[C@]4(C)[C@H]3CC[C@@]21C
active: T-47D breast 1.23% | MDA-MB-435 melanoma -55.9% | SW-620 colon -47.1% | MCF7 breast 0.374% | HCC-2998 colon -15.9% | KM12 colon -28.6%

COc1cc(C2C=C(c3cccc(NC(C)=O)c3)Nc3ncnn32)cc(OC)c1OC (configuration not stated)
inactive: T-47D breast 64.7% | SW-620 colon 27.6% | MCF7 breast 18.3% | HCT-116 colon 20.3% | HCC-2998 colon 24% | KM12 colon 15.2%
active: MDA-MB-435 melanoma -47.7%

Cc1ccc(S(=O)(=O)NN/C(N)=N\S(=O)(=O)c2cc(C)c(Cl)cc2SCc2ccccc2)cc1
inactive: T-47D breast 87.9% | MDA-MB-435 melanoma 96.4% | MCF7 breast 99.8% | HCT-116 colon 94.6% | HCC-2998 colon 107% | KM12 colon 97.3%

C=C1c2c(C)nn(-c3ccc(O)cc3)c2N(C)C23C[C@@H]1C1(C)c4c(C)nn(-c5ccc(O)cc5)c4N(C)C(C)(C[C@H]12)C3 (some centres not stated)
inactive: BT-549 breast 28.6% | MDA-MB-435 melanoma 18.7% | SW-620 colon 31.2% | HCC-2998 colon 44.9% | KM12 colon 21.2%
active: MCF7 breast 5.99% | HCT-116 colon 8.9%

Cn1c(NCCc2ccc(O)c(O)c2)nc2c1c(=O)n(Cc1ccc(Cl)cc1)c(=O)n2C
inactive: BT-549 breast 71.6% | MDA-MB-435 melanoma 76.3% | SW-620 colon 75.9% | MCF7 breast 75.3% | HCT-116 colon 71.4% | HCC-2998 colon 89.3% | KM12 colon 79.6%

CCc1nc2ccccc2[nH]1
inactive: T-47D breast 123% | MDA-MB-435 melanoma 113% | SW-620 colon 104% | MCF7 breast 88.7% | HCT-116 colon 102% | HCC-2998 colon 110% | KM12 colon 113%

N#C/C=C(\c1ccc([N+](=O)[O-])cc1)n1nnc2cc(Cl)c(Cl)cc21
active: MDA-MB-435 melanoma 7.64% | SW-620 colon -34.8% | MCF7 breast 1.7% | KM12 colon -81.1%
inactive: T-47D breast 28.5% | HCC-2998 colon 19.9%

O=C(C[C@@]1(O)C(=O)Nc2c(Cl)ccc(Cl)c21)c1ccc(C2CC2)cc1
inactive: T-47D breast 40.5% | SW-620 colon 19.4% | MCF7 breast 16.5% | KM12 colon 24.7%
active: MDA-MB-435 melanoma -48% | HCC-2998 colon 9.4%

Cc1nc2ccccc2c(/C=C/c2ccc(Cl)cc2)c1C(=O)/C=C/c1ccc(Cl)cc1
active: T-47D breast -15.3% | MDA-MB-435 melanoma -51.4% | SW-620 colon -37.4% | MCF7 breast 3.86% | HCC-2998 colon -74.7% | KM12 colon -38.4%

Fc1ccc(Nc2nc(Nc3ccc(-c4nc5ccccc5[nH]4)cc3)c3cn[nH]c3n2)cc1
inactive: T-47D breast 12.1% | MDA-MB-435 melanoma 90.3% | SW-620 colon 10.9% | HCC-2998 colon 82.9% | KM12 colon 54.4%
active: MCF7 breast 4.38%

CCC(O)(C(c1ccccc1)c1ccccn1)C(c1ccccc1)c1ccccn1 (configuration not stated)
inactive: T-47D breast 92.3% | MDA-MB-435 melanoma 117% | SW-620 colon 120% | MCF7 breast 101% | KM12 colon 106%

CCCn1nc(-c2ccccc2)c2c(-c3ccccc3)onc2c1=O
inactive: BT-549 breast 71.5% | SW-620 colon 43.5% | MCF7 breast 40.9% | HCT-116 colon 58.9% | HCC-2998 colon 85.3% | KM12 colon 60%
active: MDA-MB-435 melanoma 8.42%

N#C/C(=C\c1ccc2c(c1)OCO2)n1nnc2ccccc21
active: MDA-MB-435 melanoma -69.1% | HCT-116 colon 5.72% | HCC-2998 colon -9.93% | KM12 colon -16.2%
inactive: T-47D breast 26.2% | MCF7 breast 10.3%

COc1cc2oc(-c3cccc(C(=O)Nc4ccc(C)cc4)c3)cc(=O)c2c(OC)c1OC
inactive: BT-549 breast 36.6% | MDA-MB-435 melanoma 27.9% | SW-620 colon 59.5% | MCF7 breast 24.5% | HCT-116 colon 19.6% | HCC-2998 colon 49.9% | KM12 colon 33%

Cc1cc(C(c2ccccc2)c2ccccc2)ccc1NS(=O)(=O)c1ccccc1
inactive: T-47D breast 85.6% | MDA-MB-435 melanoma 114% | SW-620 colon 101% | MCF7 breast 88.3% | HCC-2998 colon 104% | KM12 colon 97.7%

O=C1NN(C(=O)c2ccc(O)cc2)C(c2ccccc2)=N/C1=C\c1cn(-c2ccccc2)nc1-c1ccccc1
inactive: BT-549 breast 94.7% | MDA-MB-435 melanoma 105% | SW-620 colon 110% | MCF7 breast 96% | HCT-116 colon 95.7% | HCC-2998 colon 104% | KM12 colon 98.1%

CN(CCC(=O)/C(=C\c1ccccc1)c1ccc(Cl)cc1)Cc1ccccc1
inactive: T-47D breast 15.3% | MCF7 breast 28.3% | HCC-2998 colon 105% | KM12 colon 67.1%
active: MDA-MB-435 melanoma 1.24%

C/C(=N\NC(=O)Cn1c(-c2ccc(S(C)(=O)=O)cc2)nc2cc(Cl)ccc21)c1ccc(Cl)cc1
inactive: BT-549 breast 92.3% | MDA-MB-435 melanoma 79.1% | SW-620 colon 92.2% | MCF7 breast 62% | HCT-116 colon 80.5% | HCC-2998 colon 103% | KM12 colon 76.4%

Cc1cc(N(CCCNc2ccnc3cc(Cl)ccc23)Cc2ccccn2)nc(N2CCOCC2)n1
inactive: BT-549 breast 90.5% | MDA-MB-435 melanoma 111% | SW-620 colon 83.5% | MCF7 breast 87% | HCT-116 colon 57.9% | HCC-2998 colon 105% | KM12 colon 103%

COc1ccc(/C=C(\C#N)n2nnc3cc(F)c(F)cc32)c(OC)c1OC
inactive: BT-549 breast 70.9% | MDA-MB-435 melanoma 45.7% | SW-620 colon 62% | MCF7 breast 27.2% | HCT-116 colon 52.9% | HCC-2998 colon 114% | KM12 colon 67.8%

COc1ccc(-c2cc(-c3ccc(Nc4nc(Nc5ccccc5)nc(Nc5ccc(Cl)cc5)n4)cc3)nc(N)c2C#N)cc1
active: T-47D breast -32% | MDA-MB-435 melanoma -58.5% | SW-620 colon -45.6% | MCF7 breast -32.7% | HCT-116 colon -88.5% | KM12 colon -12.5%

COC1=CC(c2ccc[nH]2)=N/C1=C\c1[nH]c(C)c(C(=O)OCCn2cc(CCC[C@@H]3Cc4cc(O)ccc4C4CC[C@]5(C)[C@@H](O)CC[C@H]5C43)nn2)c1C (some centres not stated)
inactive: T-47D breast 102% | MDA-MB-435 melanoma 80% | SW-620 colon 56.3% | MCF7 breast 96% | HCC-2998 colon 85.7% | KM12 colon 66.9%

CCCCn1c(=O)[nH]c(N)c(C(c2ccc(F)cc2)c2c(N)[nH]c(=O)n(CCCC)c2=O)c1=O
inactive: T-47D breast 39.6% | MDA-MB-435 melanoma 64.7% | SW-620 colon 91.1% | MCF7 breast 46.8% | HCC-2998 colon 72.9% | KM12 colon 61.3%

COc1cc2c(O)n(CCCn3ccnc3)c3c4cnc5cccc(c(=O)c3c2cc1OC)c54
inactive: MDA-MB-435 melanoma 51% | MCF7 breast 10.8% | HCC-2998 colon 70.4% | KM12 colon 61%
active: T-47D breast -6.91%

COc1cc2c(cc1OC)-c1ccc3cc4c(cc3c1N(CCCN(C)C)C2)OCO4
inactive: T-47D breast 54.6% | MDA-MB-435 melanoma 44% | SW-620 colon 25.2% | MCF7 breast 26% | HCC-2998 colon 64.6% | KM12 colon 38.4%
